This is part of a sample that, as a whole, favours compounds with a hit. Of some 79,000 tested, about 15% had one in any assay. No stated cut-off is given here; in the data, active means growth inhibition above about 70%; inactive means the rest.
Columns and labels:
[1] = NCI Yeast Anticancer Drug Screen. Data for the rad50 strain (AID 155);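 further: 0% = growth of vehicle-only cultures of the same strain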; conditions: S. cerevisiae rad50 strain growth inhibition; at 50.0 µM; stronger effect = higher value
Summary of the method: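 Genetically altered yeast (DNA repair pathway); compound treatment; growth inhibition vs vehicle ctrl.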

[2] = NCI Yeast Anticancer Drug Screen. Data for the mec2-1 strain (AID 157); conditions: S. cerevisiae mec2-1 strain, at 50.0 µM, stronger effect = higher value
Summary of the method: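 Test agents were screened against the mec2-1 yeast strain, with defined DNA repair or cell cycle alteration. Growth was scored as inhibition against vehicle-only controls.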

[3] = NCI Yeast Anticancer Drug Screen. Data for the sgs1 mgt1 strain (AID 161);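 further: 0% = growth of cultures given vehicle only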; conditions: S. cerevisiae sgs1 mgt1 strain, at 50.0 µM, stronger effect = higher value
Summary of the method: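 Read-out: growth inhibition vs vehicle controls. Cells: mutant yeast strain deficient in DNA damage repair.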

[4] = NCI Yeast Anticancer Drug Screen. Data for the cln2 rad14 strain (AID 165);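 further: 0% = growth equal to vehicle treated cultures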; conditions: S. cerevisiae cln2 rad14 strain, at 50.0 µM, stronger effect = higher value
Summary of the method: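 Growth of compound-exposed yeast (cln2 rad14 genotype) measured and expressed as inhibition relative to vehicle.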

[5] = NCI Yeast Anticancer Drug Screen. Data for the bub3 strain (AID 167); conditions: S. cerevisiae bub3 mutant strain, at 50.0 µM, stronger effect = higher value
Summary of the method: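 Yeast carrying a defined mutation is treated with each compound, and growth is compared with that of vehicle-exposed cells to give inhibition.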

[6] = NCI Yeast Anticancer Drug Screen. Data for the mlh1 rad18 strain (AID 175); conditions: S. cerevisiae mlh1 rad18 strain growth inhibition; at 50.0 µM; stronger effect = higher value
Summary of the method: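 In this whole-cell yeast screen, a strain with altered DNA damage repair is challenged with compound, and its growth is measured against matched vehicle-treated controls.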

Measured: growth inhibition

CCNc1ncnc2c1cnn2C
inactive: [1] 0.45% | [2] -1.45% | [3] 2.45% | [4] -36% | [5] -2.8% | [6] -8.4%

COc1ccc(-c2nnc3cc(C)n4nnnc4n23)cc1OC
inactive: [1] 5.3% | [2] 5.55% | [3] 13.7% | [4] 9.1% | [5] 11.6% | [6] 16.2%

Cc1cc(=O)c2c([nH]1)c1c(c3[nH]c(C)cc(=O)c32)Oc2ccccc2O1
inactive: [1] 65.2% | [2] 5% | [3] -2.95% | [4] -10.6% | [5] -5.55% | [6] 27.9%

C/C(O)=C(\C=N\C(=S)N=Nc1c(O)[nH]c2ccccc12)C(=O)Nc1ccccc1C
inactive: [1] 51.5% | [2] 36.6% | [3] 43.4% | [4] 32.5% | [5] 62% | [6] 62%

CC1(C)CC(C2CC(C)(C)CC(C)(C)[C@H]2O)[C@@H](O)C(C)(C)C1 (stereo partly drawn)
inactive: [1] -17.3% | [2] -2.3% | [3] -2.1% | [4] -13.2% | [5] -25.8% | [6] -19.9%

CC(C)=CC1C(C(=O)Oc2c(Cl)c(Cl)c(Cl)c(Cl)c2Cl)C1(C)C (stereo not drawn)
inactive: [1] 12.5% | [2] 6.5% | [3] 40.9% | [4] 12.2% | [5] -4.15% | [6] 31.2%

CN(C)CCC(c1ccccc1)c1ccccc1
inactive: [1] -22.4% | [2] -2.85% | [3] 13.7% | [4] -13.6% | [5] 14.7% | [6] -5.8%

O=C(O)CCC(=O)CC1CCCCC1
inactive: [1] 36.3% | [2] 15.9% | [3] 10.2% | [4] 39.1% | [5] -8.45% | [6] 28.2%

COc1ccc2nc(-c3ccccc3)cc(OCC(=O)O)c2c1
inactive: [1] -30.2% | [2] 21.2% | [3] -7.5% | [4] -13.1% | [5] 10.1% | [6] -15.8%

Cc1ccnc(=O)[nH]1
inactive: [1] -2.45% | [2] -0.2% | [3] 11.8% | [4] 8.45% | [5] 1.75% | [6] 29.9%

Cc1ccc(S(=O)(=O)O)c2c([N+](=O)[O-])cccc12
inactive: [1] -8.85% | [2] 6.75% | [3] -11.1% | [4] -32.4% | [5] -9.85% | [6] -22.6%

N#Cc1cc(F)c(N)c(F)c1
inactive: [1] -2.25% | [2] 7.95% | [3] 2.2% | [4] 9.95% | [5] -0.35% | [6] 3.8%

CCCCCCCCOC(=O)Nc1cccc2ccccc12
inactive: [1] -12.8% | [2] -11.2% | [3] -2.6% | [4] -39.7% | [5] -4.35% | [6] -9.2%

COC(=O)c1cc(C)c2c3ccccc3n(C)c2c1C(=O)OC
inactive: [1] 19.6% | [2] -0.4% | [3] -8.9% | [4] -1.5% | [5] -9.9% | [6] -13.5%

COc1ccc(C2(CN(C)C)COc3cc(OC)c(OC)cc3C2=O)cc1OC (stereo not drawn)
inactive: [1] 27% | [2] 2.8% | [3] -7% | [4] 27.6% | [5] -2.1% | [6] 13.3%

CCOc1ccc(/C=C2/C(=O)N(/C=C3/C(=O)Oc4ccccc4C3=O)C(=NC(C)=O)N2C)cc1
inactive: [1] 8.75% | [2] -13% | [3] -10.8% | [4] 12.7% | [5] -1.85% | [6] 2.35%

C[N+](C)(C)c1cc(Br)c(O)c(Br)c1
inactive: [1] 1.85% | [2] 31.9% | [3] 12% | [4] -2.75% | [5] 41.2% | [6] 33%

COC(=O)c1ccccc1NC(=O)/C(=N\NC(C)(C)C)C(C#N)c1nc(-c2ccc([N+](=O)[O-])cc2)cs1 (stereo not drawn)
inactive: [1] -4.35% | [2] 14% | [3] -0.6% | [4] 18.6% | [5] 26.1% | [6] -8.3%

O=c1c2n[nH]nc2nc2n1CC(c1ccccc1)S2 (stereo not drawn)
inactive: [1] -73.7% | [2] -77% | [3] -15.6% | [4] -3.2% | [5] -16.2% | [6] -20.9%

COc1ccc(C(c2cc(OC)c(OC)c(OC)c2)N2C(=O)CCC2C(=O)O)cc1 (stereo not drawn)
inactive: [1] -21.6% | [2] -13.6% | [3] -16.6% | [4] -11.8% | [5] -4.15% | [6] -8.3%

CCOC(=O)C(=O)c1cn(C)c(=O)n(C)c1=O
inactive: [1] 12.1% | [2] 2.85% | [3] 1.3% | [4] 3.8% | [5] 0.9% | [6] 10.6%

CN1NC(c2ccccc2)=NN=C1c1ccccc1
inactive: [1] -8.5% | [2] 21.9% | [3] 11.3% | [4] 0.75% | [5] 15.8% | [6] 3.65%

CC1(C)OC2C(=O)OC(COCc3ccccc3)C2O1 (stereo not drawn)
inactive: [1] 16.7% | [2] 2.2% | [3] 4.25% | [4] 11.1% | [5] 8.5% | [6] 34%

Fc1ccccc1-c1nnc(-c2ccccc2F)o1
inactive: [1] 1.65% | [2] 8.3% | [3] 6.85% | [4] 10.8% | [5] 48.2% | [6] 1.3%

c1csc(-c2nc3sc(-c4cccs4)nc3s2)c1
inactive: [1] 3.4% | [2] -9.75% | [3] 1.9% | [4] -18.8% | [5] -16.6% | [6] -2.4%

COC(C)C(NC=O)C(=O)O (stereo not drawn)
inactive: [1] 18.8% | [2] 10.9% | [3] 7.45% | [4] 8.65% | [5] 9.95% | [6] 1.9%

COc1ccc(C(C)=O)cc1CO/N=C1\CSCc2ccccc21
inactive: [1] 22.9% | [2] 12.4% | [3] 34.5% | [4] 22.4% | [5] 48.2% | [6] 12.2%

O=S(=O)(Cl)c1cc(Cl)ccc1Cl
inactive: [1] 24.8% | [2] -19.8% | [3] -17.1% | [4] -72.2% | [5] -3.6% | [6] -4.1%

COc1ccc(OC)c(NC(=O)CCCC(=O)C(C#N)c2c(Cl)cccc2Cl)c1 (stereo not drawn)
inactive: [1] 8.6% | [2] 5.5% | [3] -5.7% | [4] -8.05% | [5] 9.2% | [6] -3.5%

CNn1c(-c2ccccc2)n[nH]c1=O
inactive: [1] 6.65% | [2] 2.85% | [3] 11.4% | [4] 26.2% | [5] 6.45% | [6] 19.4%

O=C(O)Cc1ccc([N+](=O)[O-])cc1
inactive: [1] 21.1% | [2] -11.3% | [3] 36.1% | [4] 15.2% | [5] 12.8% | [6] 4.75%

Cc1ccc(O)c(C(=O)c2ccc(Cl)c(Cl)c2)c1
inactive: [1] 8.45% | [2] 13.9% | [3] 54.2% | [4] -0.9% | [5] 58.1% | [6] 11.2%

CC(C)(C)CC(C)(C)c1ccc(OCc2ccc(C(F)(F)F)cc2)cc1
inactive: [1] 14.2% | [2] 10.9% | [3] 5.1% | [4] 13.4% | [5] -4.8% | [6] -1.7%

C=CC1C(=O)N(C)[C@H](C(C)(C)C)N1C(=O)c1ccccc1 (stereo partly drawn)
inactive: [1] 1.5% | [2] 11.9% | [3] 9.1% | [4] -18.9% | [5] 2% | [6] 10%

CC1CCCC/C1=N\N(C)C (stereo not drawn)
inactive: [1] -44% | [2] -19.9% | [3] -12.8% | [4] -29.6% | [5] -5.65% | [6] 2.7%

CCCC1(O)c2ccccc2-c2ccccc21
inactive: [1] 12.1% | [2] 17.9% | [3] -5.6% | [4] 14.9% | [5] 26.4% | [6] 17%

O=C1OC(=O)C2C1N=NC2(c1ccccc1)c1ccccc1 (stereo not drawn)
inactive: [1] 47.3% | [2] 26% | [3] 22.1% | [4] -19.3% | [5] -1.15% | [6] 39.8%

CSC#CC(Sc1c(Cl)c(Cl)c(Cl)c(Cl)c1Cl)=C(Sc1c(Cl)c(Cl)c(Cl)c(Cl)c1Cl)Sc1c(Cl)c(Cl)c(Cl)c(Cl)c1Cl
inactive: [1] 2.55% | [2] -0.8% | [3] -1.7% | [4] -3.6% | [5] -0.6% | [6] -15.5%
